Source: PubChem BioAssay
Activity calls are given as the source filed them.

Key:
[1] = test system: Human papillomavirus type 1a protein E7 (residues 44-93); assay: small molecules binding HPV E7 44-93 – biochemical, small-molecule microarray, residues 44-93, 635 nm fluorescence, primary screen (AID 1108); conditions: fluorescence 635 nm, higher = more signal;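 further: E7 fragment applied at 1 µg/mL in TBST for 1 h at 4 C; score combines spot fluorescence with its signal to noise ratio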
[2] = hepatitis C replication reporter changes, two-sided – Huh7 cells, luciferase reporter, HCV replication inhibitor project, primary screen (AID 1109); conditions: Huh7 HCV replicon luciferase reporter, 48 h; higher = more signal;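 further: huh7 hepatoma cells harbouring a luciferase neomycin HCV replicon reporter; luciferase luminescence as measure of HCV replicon replication; test concentration not given here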
[3] = biological target: Left-right determination factor 2 (Homo sapiens) (UniProt O00292); assay: small molecules binding LEFTY2 protein – biochemical, small-molecule microarray, 635 nm fluorescence scan, primary screen (AID 1110); conditions: higher = more signal
[4] = biological target: Calmodulin-1 (Homo sapiens) (UniProt P0DP23); assay: small molecules binding calmodulin-1 with EGTA – biochemical, small-molecule microarray, Cy5-labelled CALM1, profiling panel (AID 1111); conditions: Cy5-CALM1 binding fluorescence, higher = more signal;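 further: labelled calmodulin applied in Tris saline Tween buffer holding calcium plus EGTA and DTT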
[5] = biological target: Calmodulin-1 (Homo sapiens) (UniProt P0DP23); assay: small molecules binding Ca-loaded calmodulin-1 – biochemical, small-molecule microarray, Cy5-labelled CALM1, plus calcium, artefact control for SMM control-protein annotation, profiling panel (AID 1112); conditions: Cy5-CALM1 binding fluorescence, higher = more signal;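 further: score merges spot fluorescence with signal to noise from triplicate slides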
[6] = probe aWnt5a binding to arrayed compounds – biochemical, biotinylated probe, 635/667 nm fluorescence, primary screen (AID 1113); conditions: small-molecule microarray, higher = more signal;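 further: score merges 667 nm fluorescence intensity with signal-to-noise per printed feature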
[7] = probe aShh binding to arrayed compounds – biochemical, biotinylated probe, 635/667 nm fluorescence, primary screen (AID 1114); conditions: small-molecule microarray, higher = more signal;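 further: probe is biotin-labelled aShh protein from a stem cell growth factor screen; measures binding of labelled protein to compounds printed on the slide; score merges feature fluorescence at 667 nm with signal-to-noise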
[8] = probe aNog binding to arrayed compounds – biochemical, biotinylated probe, 635/667 nm fluorescence, primary screen (AID 1115); conditions: small-molecule microarray, higher = more signal;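 further: probe is biotinylated aNog protein used at 0.15 µg/mL for 1 h at 4 C; z-score combines 667 nm fluorescence of each spot with its signal to noise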
[9] = biological target: Torsin-1A-interacting protein 1 (Homo sapiens) (UniProt Q5JTV8); assay: compound microarray binding of lysate hLAP1 – cell lysate, small-molecule microarray, COS7 lysate, 635/667 nm fluorescence, primary screen (AID 1116); conditions: 635 nm fluorescence, higher = more signal
[10] = biological target: Alpha-bungarotoxin (Bungarus multicinctus) (UniProt P60615); assay: compounds binding labelled alpha-BTX control protein – biochemical, small-molecule microarray, Alexa647 label, 635/667 nm fluorescence, artefact control for SMM control protein annotation, profiling panel (AID 1117); conditions: alpha-BTX-A647 binding fluorescence, higher = more signal
Albumin (Bos taurus) = Albumin (Bos taurus) (UniProt P02769); assay: compounds binding labelled BSA control protein – biochemical, small-molecule microarray, Alexa647 label, 635/667 nm fluorescence, artefact control for SMM control protein annotation, profiling panel (AID 1118); conditions: BSA-A647 binding, fluorescence 635 nm, higher = more signal;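 further: score merges 667 nm emission intensity and signal-to-noise per printed compound spot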
[11] = probe aXIP binding to arrayed compounds – biochemical, NeuroSMM set, 635/667 nm fluorescence, primary screen (AID 1119); conditions: small-molecule microarray, higher = more signal, called active from +8 up or from −8 down;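 further: probe is the protein aXip251-270 applied at 1 µg/mL to compound-printed slides; binding of probe to printed compounds measured as 667 nm fluorescence plus signal to noise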
[12] = probe aNOTCH3 binding on compound microarray – biochemical, small-molecule microarray, 635/667 nm fluorescence, primary screen (AID 1120); conditions: higher = more signal;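 further: probe is a biotin-tagged antibody raised against NOTCH3 rather than NOTCH3 protein; score merges spot fluorescence near 667 nm with spot signal to noise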
[13] = probe aNOTCH2 binding on compound microarray – biochemical, small-molecule microarray, 635/667 nm fluorescence, primary screen (AID 1121); conditions: higher = more signal;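 further: score merges feature fluorescence read at 667 nm with its signal to noise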
[14] = biological target: Carbonic anhydrase 2 (Homo sapiens) (UniProt P00918); assay: compounds binding carbonic anhydrase 2 – biochemical, small-molecule microarray, Alexa647-labelled CAII, profiling panel (AID 1122); conditions: CAII-A647 binding fluorescence, higher = more signal
[15] = COS7 lysate on small-molecule microarray, probe aHis, 635 nm (AID 1123); conditions: COS7 cell lysate, fluorescence, higher = more signal;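 further: z-score combines 667nm fluorescence intensity with signal-to-noise per printed compound spot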
[16] = probe aLAP1 signal on lysate-treated microarray – cell lysate, small-molecule microarray, COS7 lysate, primary screen (AID 1124); conditions: probe aLAP1, fluorescence, higher = more signal;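 further: lysate comes from COS7 cells expressing LAP1 and is applied at 0.3 µg/mL; score merges spot fluorescence near 667 nm with signal-to-noise over triplicate slides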
Sam68 (KHDRBS1) = assay: compounds binding KHDRBS1 protein – biochemical, small-molecule microarray, 635 nm fluorescence, primary screen (AID 1125); conditions: higher = more signal;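 further: score merges 667 nm channel intensity with signal to noise over triplicate slides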
[17] = test system: Chordin-like protein 2 (CHRDL2); assay: compounds binding chordin-like 2 – biochemical, small-molecule microarray, 635 nm fluorescence, primary screen (AID 1126); conditions: fluorescence 635 nm, higher = more signal;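 further: printed compound slides probed with Chrdl2 protein at 4 µg/mL for 1 h at 4 C; score merges 667 nm emission intensity with signal to noise over three replicate slides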
[18] = biological target: Concanavalin-A (Canavalia ensiformis) (UniProt P02866); assay: compounds binding concanavalin A lectin – biochemical, small-molecule microarray, Alexa647 label, 635 nm, artefact control for SMM control protein annotation, primary screen (AID 1127); conditions: ConA-A647 binding fluorescence, higher = more signal;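 further: z combines 667 nm emission intensity with signal-to-noise across three replicate slides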
Chain of Concanavalin-A (Canavalia ensiformis) (P02866 whole entry, looked up): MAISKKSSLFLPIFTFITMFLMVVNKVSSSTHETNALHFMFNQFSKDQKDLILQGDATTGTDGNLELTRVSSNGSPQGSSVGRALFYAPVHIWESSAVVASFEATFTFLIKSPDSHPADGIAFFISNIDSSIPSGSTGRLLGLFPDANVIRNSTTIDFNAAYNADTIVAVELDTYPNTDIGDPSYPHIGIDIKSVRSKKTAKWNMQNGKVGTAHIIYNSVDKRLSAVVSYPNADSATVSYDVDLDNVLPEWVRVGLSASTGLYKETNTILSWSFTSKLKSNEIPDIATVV

Chain of Albumin (Bos taurus) (P02769 whole entry, looked up): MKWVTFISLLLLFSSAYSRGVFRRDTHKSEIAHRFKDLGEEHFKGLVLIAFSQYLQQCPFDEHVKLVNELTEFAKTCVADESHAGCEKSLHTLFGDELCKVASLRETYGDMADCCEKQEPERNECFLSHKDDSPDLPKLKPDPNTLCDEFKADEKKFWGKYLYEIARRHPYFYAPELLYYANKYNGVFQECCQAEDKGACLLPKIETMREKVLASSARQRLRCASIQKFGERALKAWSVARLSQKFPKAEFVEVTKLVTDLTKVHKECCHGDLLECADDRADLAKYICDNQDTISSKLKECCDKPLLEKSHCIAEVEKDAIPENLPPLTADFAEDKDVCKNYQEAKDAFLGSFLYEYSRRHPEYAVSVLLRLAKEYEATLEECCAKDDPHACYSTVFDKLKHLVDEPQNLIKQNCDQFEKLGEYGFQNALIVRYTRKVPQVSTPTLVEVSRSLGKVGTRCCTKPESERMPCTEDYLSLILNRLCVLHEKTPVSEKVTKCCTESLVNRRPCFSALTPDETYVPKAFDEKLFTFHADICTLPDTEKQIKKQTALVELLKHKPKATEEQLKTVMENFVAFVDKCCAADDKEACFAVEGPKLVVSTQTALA
Chain of Alpha-bungarotoxin (Bungarus multicinctus) (P60615 whole entry, looked up): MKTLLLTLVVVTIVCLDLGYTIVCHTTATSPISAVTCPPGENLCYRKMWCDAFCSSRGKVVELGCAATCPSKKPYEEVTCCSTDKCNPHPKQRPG
Chain of Torsin-1A-interacting protein 1 (Homo sapiens) (Q5JTV8 whole entry, looked up): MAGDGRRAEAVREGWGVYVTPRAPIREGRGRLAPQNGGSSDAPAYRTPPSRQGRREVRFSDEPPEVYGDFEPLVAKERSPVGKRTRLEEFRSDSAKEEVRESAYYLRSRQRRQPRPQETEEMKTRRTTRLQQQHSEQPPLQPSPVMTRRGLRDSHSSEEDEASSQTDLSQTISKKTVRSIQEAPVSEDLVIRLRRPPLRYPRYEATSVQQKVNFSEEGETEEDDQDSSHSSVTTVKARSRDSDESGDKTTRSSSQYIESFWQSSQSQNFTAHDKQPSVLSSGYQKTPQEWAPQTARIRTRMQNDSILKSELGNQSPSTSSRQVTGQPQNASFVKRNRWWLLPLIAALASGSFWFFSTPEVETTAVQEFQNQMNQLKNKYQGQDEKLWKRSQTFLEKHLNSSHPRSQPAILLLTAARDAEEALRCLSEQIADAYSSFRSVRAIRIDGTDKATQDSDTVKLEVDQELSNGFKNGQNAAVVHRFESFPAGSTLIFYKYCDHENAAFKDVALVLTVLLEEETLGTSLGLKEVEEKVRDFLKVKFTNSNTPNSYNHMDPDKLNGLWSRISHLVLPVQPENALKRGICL
Chain of Left-right determination factor 2 (Homo sapiens) (O00292 whole entry, looked up): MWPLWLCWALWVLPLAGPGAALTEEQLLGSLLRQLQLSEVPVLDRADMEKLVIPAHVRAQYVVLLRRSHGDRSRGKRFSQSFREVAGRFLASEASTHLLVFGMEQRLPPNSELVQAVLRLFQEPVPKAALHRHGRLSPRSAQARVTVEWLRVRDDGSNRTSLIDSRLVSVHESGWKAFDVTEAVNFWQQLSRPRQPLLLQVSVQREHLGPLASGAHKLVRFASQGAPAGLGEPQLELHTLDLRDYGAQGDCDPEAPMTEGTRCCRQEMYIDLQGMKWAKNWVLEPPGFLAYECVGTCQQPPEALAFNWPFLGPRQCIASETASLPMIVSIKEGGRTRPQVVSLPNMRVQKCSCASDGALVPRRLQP

Row | Structure (SMILES) | composite z-score [1] | z-score [2] | composite z-score [3] | composite z-score [4] | composite z-score [5] | composite z-score [6] | composite z-score [7] | composite z-score [8] | composite z-score [9] | composite z-score [10] | composite z-score (Albumin (Bos taurus)) | composite Z-score [11] | composite z-score [12] | composite z-score [13] | composite z-score [14] | composite z-score [15] | composite z-score [16] | composite z-score (Sam68 (KHDRBS1)) | composite z-score [17] | composite z-score [18]
1 | CN(C)C(=O)[C@]1(CCS(=O)(=O)c2ccccc2)N=C(c2ccc(OCCCO)cc2)O[C@@H]1c1ccccc1N=[N+]=[N-] | 1.5 | 0.0131 | 0.814 | 1.79 | 0.291 | 0.119 | 0.254 | 1.9 | 2.28 | 1 | 0.963 | -0.0275 (inactive) | 0.545 | 0.111 | 0.689 | 2.93 | 0.108 | 1.29 | 0.555 | 1.16
2 | O=C(CS)NCCCCCCNC(=O)[C@H]1C[C@H]2C(=O)N[C@@H](Cc3ccccc3)C(=O)N2[C@H]1c1ccc(O)cc1 | 1.39 | -0.53 | 0.656 | -0.123 | -0.426 | -0.1 | -0.339 | -0.493 | 0.0397 | 0.329 | -0.242 | 0.578 (inactive) | -0.423 | -0.0924 | 0.557 | 2.18 | 0.871 | 1.18 | 0.757 | 1.1
3 | [N-]=[N+]=NCc1ccccc1C[C@@]1(C(=O)NCc2ccccc2)N=C(c2ccc(OCCCO)cc2)O[C@@H]1c1ccccc1N=[N+]=[N-] | 1.41 | -2.26 | -0.346 | 1.31 | 0.845 | 0.0839 | 0.108 | 1.29 | 1.45 | 0.937 | 0.428 | -0.126 (inactive) | -0.102 | -0.0527 | 0.301 | -0.0255 | 0.472 | 1.06 | -1.06 | 0.725
4 | COc1ccc(-c2nc(-c3ccccc3)c3c(c2C)CO[Si]3(C(C)C)C(C)C)cn1 | 0.107 | -1.05 | 0.372 | -0.461 | -0.309 | -0.0405 | 0.0278 | -0.294 | 0.104 | 0.397 | -0.475 | 0.428 (inactive) | -0.126 | -0.0921 | 0.0924 | 0.583 | -0.209 | 0.152 | 0.151 | -0.209
5 | COc1ccc([Si](C)(C)[C@@H]2[C@@H](CC(=O)N(CCO)Cc3ccccc3)O[C@]3(C(=O)N(Cc4cccc(N5C(=O)c6cccc7cccc5c67)c4)c4ccccc43)[C@H]2C)cc1 | -0.726 | -3.94 | 0.882 | 0.222 | 0.234 | -0.1 | -0.209 | -0.424 | 0.566 | 0.389 | -0.0059 | 0.363 (inactive) | -0.124 | -0.203 | -0.199 | 0.135 | 0.0553 | 0.0019 | 0.432 | 1.04
6 | CC(C)Cc1ccc(CN2CC[C@@H](NC(=O)Nc3ccccc3)C2)cc1 | -0.709 | -4.9 | 0.463 | -0.433 | 0.0615 | -0.0202 | -0.221 | -0.164 | -0.311 | 0.166 | 0.476 | -0.119 (inactive) | -0.133 | -0.0974 | 0.119 | -0.104 | 0.397 | -0.0489 | 0.214 | -0.0211
7 | CCOC(=O)c1ccc(NC(=O)O[C@H]2[C@H](OC(=O)Nc3ccc4c(c3)OCO4)[C@H](OC(=O)Nc3ccc4c(c3)OCO4)[C@@H](OC)O[C@@H]2CO)cc1 | 1.03 | 0.295 | 0.803 | 1.41 | -0.179 | 0.0771 | 0.369 | 0.252 | 0.645 | 1.22 | 0.0541 | 1.52 (inactive) | 0.411 | 0.077 | 0.49 | 1.52 | 0.551 | 1.3 | 0.393 | 1.18
8 | CC(CO)N1C(=O)[C@@H]2[C@H]3C(=O)OCC=C[C@H]3OC23C=CCN(CCN2CCOCC2)C(=O)[C@@H]13 (stereo not given in full) | -0.186 | 0.606 | -0.396 | -0.998 | -1.55 | -0.144 | -0.309 | -0.5 | -0.469 | -0.245 | 0.138 | -0.0888 (inactive) | -0.152 | -0.117 | 0.302 | -1.05 | -0.586 | -0.0161 | -0.235 | -0.22
9 | CCCCCCCCCCC(O)C1C=CC2C(=O)N(C)C(=O)C2N1NC(=O)OC(C)(C)C (stereo not given) | 1.17 | -2.54 | 0.186 | 1.41 | 0.953 | -0.0684 | 0.445 | 0.3 | -0.122 | 0.294 | 0.682 | 0.245 (inactive) | -0.0077 | -0.124 | 0.344 | 1.24 | -0.45 | 0.717 | -0.409 | 1.12
10 | COCCOC(=O)N1C(=O)[C@@]2(c3cc(C#Cc4ccc(OC)cc4)ccc31)[C@H](C(=O)Nc1nc3ccccc3s1)[C@H]1C(=O)O[C@H](c3ccccc3)[C@H](c3ccccc3)N1[C@@H]2c1ccc(O)cc1 | 1.38 | -0.841 | 0.631 | 0.876 | -0.138 | 0.0559 | 0.314 | -0.376 | 0.37 | 1.34 | 0.374 | 0.364 (inactive) | 0.214 | -0.118 | -0.111 | 1.91 | 0.171 | 1.33 | 0.576 | 1.16
11 | O=C1C2C=CC(C(O)c3ccc(Br)cc3)N(Nc3ccccc3F)C2C(=O)N1c1ccccc1 (stereo not given) | 0.861 | -0.445 | -0.134 | 0.0034 | 0.666 | -0.0718 | -0.0626 | -0.571 | -0.147 | 0.225 | 0.826 | 0.0051 (inactive) | -0.038 | -0.126 | 0.762 | 1.58 | 0.358 | 0.68 | 0.0957 | 0.667
